“And” between values parts separate entries of the source, which are not always exact repeats. Equal entries are not always repeated. Records with an inconclusive call do not appear. A call without a number means that no potency is given here. Some structures have more than one record in an assay (separate samples or runs), and their calls can disagree. The source made the active and inactive calls. Unless noted, calls follow the shape of the dose curve; as a rule, active = well fitted curve in the direction sought with a large enough effect in the repeat runs; inconclusive = weak or mixed curves; inactive = no such curve, though single readings can be large; an effect the other way counts as inactive or inconclusive.
Key:
[1] = qHTS assay to identify small molecule agonists of the peroxisome proliferator-activated receptor delta (PPARd) signaling pathway - cell viability counter screen (AID 743211); also: nearly all actives have a fitted effect of over 55% in size; also: potency is read from the fitted curve at half-maximal effect
How it was run: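 qHTS cell viability: PPARd-bla HEK293H; 17 h cpd, 37C; CellTiter-Glo, luminescence at 30 min RT.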

[2] = molecular target: Peroxisome proliferator-activated receptor delta (Homo sapiens) (UniProt Q03181); experiment: qHTS assay to identify small molecule agonists of the peroxisome proliferator-activated receptor delta (PPARd) signaling pathway (AID 743212; calls by dose curve)
How it was run: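 A PPARd-bla HEK293H line with beta-lactamase under an Upstream Activator Sequence is treated with compounds at 37 C. Substrate loading for 2 h at room temperature precedes the fluorescence measurement.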

[3] = qHTS assay to identify small molecule antagonists of the peroxisome proliferator-activated receptor delta (PPARd) signaling pathway - cell viability counter screen (AID 743213); also: nearly all actives have a fitted effect of over 50% in size; also: potency is read from the fitted curve at half-maximal effect
How it was run: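 Same-well viability: cells pre-incubated 5 h, dosed with compound plus 300 nM L165041, kept 17 h at 37 C, FRET substrate 2 h RT, then CellTiter-Glo 30 min RT and luminescence.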

[4] = molecular target: Peroxisome proliferator-activated receptor delta (Homo sapiens) (UniProt Q03181); experiment: qHTS assay to identify small molecule antagonists of the peroxisome proliferator-activated receptor delta (PPARd) signaling pathway (AID 743215; active = well fitted inhibition curve with a large enough effect in the signal ratio in the repeat runs, not every such curve was filed as active; the % refers to the signal ratio;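 also: cells stimulated with agonist L165041 at 300 nM final during compound exposure; series mostly up to about 62 µM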)
How it was run: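 PPARd-bla HEK293H cells (UAS-bla reporter) preincubated 5 h, then given compound plus 300 nM final L165041 agonist for 17 h at 37 C. Beta-lactamase activity read by LiveBLAzer B/G FRET substrate fluorescence after 2 h at room temperature.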

[5] = qHTS assay to identify small molecule agonists of the farnesoid-X-receptor (FXR) signaling pathway - cell viability counter screen (AID 743218); also: nearly all actives have a fitted effect of over 45% in size; also: potency is read from the fitted curve at half-maximal effect
How it was run: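 FXR-UAS-bla HEK 293T cells exposed to compounds for 16 h at 37C. Cytotoxicity read in the same wells by CellTiter-Glo luminescence after 30 min at room temperature, following the beta-lactamase FRET read.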

[6] = qHTS assay to identify small molecule antagonists of the farnesoid-X-receptor (FXR) signaling pathway - cell viability counter screen (AID 743221; active = well fitted cell-killing curve with a large enough effect in the repeat runs, not every such curve was filed as active; also: nearly all actives have a fitted effect of over 50% in size; also: potency is read from the fitted curve at half-maximal effect)
How it was run: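 After a 5 h settling period, FXR-bla HEK 293T cells receive compound and chenodeoxycholic acid (50 uM final) and incubate 16 h at 37 C; CellTiter-Glo luminescence, read after 30 min at room temperature, reports cell viability.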

[7] = qHTS assay to identify small molecule agonists of the vitamin D receptor (VDR) signaling pathway - cell viability counter screen (AID 743224); also: nearly all actives have a fitted effect of over 50% in size; also: potency is read from the fitted curve at half-maximal effect
How it was run: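 VDR-bla cells, 4 h after plating, exposed to compounds for 16 h at 37C; viability then read in the same wells as CellTiter-Glo luminescence after 30 min at room temperature, following the bla FRET read.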

[8] = qHTS assay to identify small molecule agonists of the NFkB signaling pathway - cell viability counter screen (AID 1159515; calls by dose curve; also: series mostly up to about 61 µM; nearly all actives have a fitted effect of over 55% in size)
How it was run: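 NFkB-bla ME-180 cells, 2,000/well, plated overnight at 37 C; compound added for 5 hr at 37 C. Viability read in the same wells as the bla reporter, by CellTiter-Glo luminescence after 30 min at room temperature.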

[9] = qHTS assay to identify small molecule agonists of the endoplasmic reticulum stress response signaling pathway (AID 1159516; active = well fitted activation curve with a large enough effect in the signal ratio in the repeat runs, not every such curve was filed as active; the % refers to the signal ratio)
How it was run: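 CellSensor ESRE-bla HeLa cells, 1,500 per well, plated overnight, then exposed to compounds for 5 hr at 37 C. Beta-lactamase reporter read with LiveBLAzer B/G FRET substrate after 2 hr at room temperature, 405 nm excitation, 460 and 530 nm emission.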

[10] = qHTS assay to identify small molecule agonists of the endoplasmic reticulum stress response signaling pathway - cell viability counter screen (AID 1159517; calls by dose curve;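 also: HeLa cells carrying an ER stress response element beta-lactamase reporter; series mostly up to about 61 µM; nearly all actives have a fitted effect of over 50% in size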)
How it was run: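 CellTiter-Glo was added to wells already read for beta-lactamase FRET, and luminescence was recorded 30 min later. Cells: ESRE-bla HeLa, 1,500 per well, compound exposure 5 hr at 37 C.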

[11] = qHTS assay to identify small molecule antagonists of the retinoid-related orphan receptor gamma (ROR-gamma) signaling pathway - cell viability counter screen (AID 1159520); also: nearly all actives have a fitted effect of over 50% in size; also: potency is read from the fitted curve at half-maximal effect
How it was run: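 Tet-on ROR gamma CHO cells (1,000/well) were plated 4 hr, given compounds in DMSO for 2 hr at 37 C, then induced with 1 uM final doxycycline for 16 hr. Viability was read as ATP by CellTiter-Glo luminescence after 30 min.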

[12] = qHTS assay to identify small molecule agonists of the AP-1 signaling pathway - cell viability counter screen (AID 1159525; calls by dose curve; also: nearly all actives have a fitted effect of over 55% in size; also: potency is read from the fitted curve at half-maximal effect)
How it was run: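 ME-180 AP-1-bla, 2500 cells/well, Opti-MEM + 0.5% dialyzed FBS; overnight 37 °C; cpd 15-pt titration, 5 h 37 °C; CellTiter-Glo 30 min RT; luminescence read; normalised to TOAB and DMSO controls.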

[13] = qHTS assay to identify small molecule agonists of the AP-1 signaling pathway (AID 1159526; calls by dose curve)
[14] = molecular target: Retinoic acid receptor RXR-alpha (Homo sapiens) (UniProt P19793); experiment: qHTS assay to identify small molecule agonists of the RXR signaling pathway (AID 1159527; calls by dose curve; also: nearly all actives have a fitted effect of over 35% in size)
How it was run: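 16 hr incubation of compound-treated RXR-alpha-UAS-bla HEK 293T cells (2% charcoal-stripped FBS, 37 C) preceded a 2 hr room-temperature LiveBLAzer FRET substrate step and blue/green fluorescence measurement.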

[15] = qHTS assay to identify small molecule antagonists of the vitamin D receptor (VDR) signaling pathway - cell viability counter screen (AID 743225); also: nearly all actives have a fitted effect of over 50% in size; also: potency is read from the fitted curve at half-maximal effect
How it was run: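 Parallel cytotoxicity test: VDR-UAS-bla HEK 293T, 3 nM (final) 1-alpha,25-dihydroxyvitamin D3 with test compound, 16 h, 37C. Endpoint is CellTiter-Glo luminescence in the same wells.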

[16] = molecular target: Bile acid receptor (Homo sapiens) (UniProt Q96RI1); experiment: qHTS assay to identify small molecule agonists of the farnesoid-X-receptor (FXR) signaling pathway (AID 743220; active = well fitted activation curve with a large enough effect in the signal ratio in the repeat runs, not every such curve was filed as active; the % refers to the signal ratio)
How it was run: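 Beta-lactamase reporter under UAS control in GeneBLAzer FXR HEK 293T cells (5000/well) measured with LiveBLAzer FRET substrate after 2 h at room temperature. Compound exposure lasted 16 h at 37C.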

[17] = molecular target: Nuclear receptor ROR-gamma (Homo sapiens) (UniProt P51449); experiment: qHTS assay to identify small molecule antagonists of the retinoid-related orphan receptor gamma (ROR-gamma) signaling pathway (AID 1159521; also: nearly all actives have a fitted effect of over 50% in size; also: potency is read from the fitted curve at half-maximal effect)
How it was run: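 Decreased RORE-driven luciferase luminescence indicates antagonism. Tet-on RORγ CHO cells received compound, then 1 uM final doxycycline 2 h later; signal read after 16 h incubation.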

[18] = molecular target: Bile acid receptor (Homo sapiens) (UniProt Q96RI1); experiment: qHTS assay to identify small molecule antagonists of the farnesoid-X-receptor (FXR) signaling pathway (AID 743217; active = well fitted inhibition curve with a large enough effect in the signal ratio in the repeat runs, not every such curve was filed as active; the % refers to the signal ratio; also: potency is read from the fitted curve at half-maximal effect)
How it was run: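 FXR-UAS-bla HEK 293T cells (beta-lactamase reporter) given compound plus chenodeoxycholic acid (50 uM final), 16 h at 37C. LiveBLAzer B/G FRET substrate added for 2 h at room temperature; fluorescence read.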

[19] = molecular target: Vitamin D3 receptor (Homo sapiens) (UniProt P11473); experiment: qHTS assay to identify small molecule agonists of the vitamin D receptor (VDR) signaling pathway (AID 743222; calls by dose curve)
How it was run: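 VDR-bla cells plated 4 h at 37 C, then exposed to compounds for 16 h at 37 C. Beta-lactamase reporter activity measured by fluorescence after 2 h room-temperature loading with LiveBLAzer B/G FRET substrate.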

[20] = molecular target: Vitamin D3 receptor (Homo sapiens) (UniProt P11473); experiment: qHTS assay to identify small molecule antagonists of the vitamin D receptor (VDR) signaling pathway (AID 743223; active = well fitted inhibition curve with a large enough effect in the signal ratio in the repeat runs, not every such curve was filed as active; the % refers to the signal ratio)
How it was run: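 Reporter line VDR-bla; stimulus 1alpha,25-(OH)2 vitamin D3, 3 nM final; compound co-addition, 16 h 37C/5% CO2; LiveBLAzer B/G substrate 2 h RT; fluorescence intensity.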

Chain of Peroxisome proliferator-activated receptor delta (Homo sapiens) (Q03181 whole entry, looked up): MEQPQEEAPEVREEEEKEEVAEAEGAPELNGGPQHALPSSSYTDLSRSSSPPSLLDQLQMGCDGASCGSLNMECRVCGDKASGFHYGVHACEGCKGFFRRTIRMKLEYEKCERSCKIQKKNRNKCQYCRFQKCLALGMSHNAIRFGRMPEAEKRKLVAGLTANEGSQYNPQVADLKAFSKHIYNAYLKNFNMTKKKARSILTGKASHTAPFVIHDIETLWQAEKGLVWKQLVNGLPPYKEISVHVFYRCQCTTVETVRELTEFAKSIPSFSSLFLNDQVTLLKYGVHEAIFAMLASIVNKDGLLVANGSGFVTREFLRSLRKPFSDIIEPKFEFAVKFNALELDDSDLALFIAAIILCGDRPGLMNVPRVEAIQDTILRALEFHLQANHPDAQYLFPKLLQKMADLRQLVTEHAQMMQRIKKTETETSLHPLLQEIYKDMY
Chain of Bile acid receptor (Homo sapiens) (Q96RI1 whole entry, looked up): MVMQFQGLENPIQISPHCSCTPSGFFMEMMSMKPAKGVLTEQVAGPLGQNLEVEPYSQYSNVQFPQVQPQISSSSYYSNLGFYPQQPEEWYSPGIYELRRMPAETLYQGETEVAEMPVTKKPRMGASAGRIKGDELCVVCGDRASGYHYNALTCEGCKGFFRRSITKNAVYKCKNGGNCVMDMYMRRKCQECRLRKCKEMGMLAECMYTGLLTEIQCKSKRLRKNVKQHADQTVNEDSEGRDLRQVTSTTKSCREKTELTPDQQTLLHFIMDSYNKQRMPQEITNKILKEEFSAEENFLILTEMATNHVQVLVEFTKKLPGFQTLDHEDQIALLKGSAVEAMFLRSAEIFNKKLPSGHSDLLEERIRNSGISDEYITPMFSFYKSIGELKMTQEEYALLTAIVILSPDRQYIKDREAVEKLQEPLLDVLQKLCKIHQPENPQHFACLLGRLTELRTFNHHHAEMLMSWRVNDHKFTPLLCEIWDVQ
Chain of Vitamin D3 receptor (Homo sapiens) (P11473 whole entry, looked up): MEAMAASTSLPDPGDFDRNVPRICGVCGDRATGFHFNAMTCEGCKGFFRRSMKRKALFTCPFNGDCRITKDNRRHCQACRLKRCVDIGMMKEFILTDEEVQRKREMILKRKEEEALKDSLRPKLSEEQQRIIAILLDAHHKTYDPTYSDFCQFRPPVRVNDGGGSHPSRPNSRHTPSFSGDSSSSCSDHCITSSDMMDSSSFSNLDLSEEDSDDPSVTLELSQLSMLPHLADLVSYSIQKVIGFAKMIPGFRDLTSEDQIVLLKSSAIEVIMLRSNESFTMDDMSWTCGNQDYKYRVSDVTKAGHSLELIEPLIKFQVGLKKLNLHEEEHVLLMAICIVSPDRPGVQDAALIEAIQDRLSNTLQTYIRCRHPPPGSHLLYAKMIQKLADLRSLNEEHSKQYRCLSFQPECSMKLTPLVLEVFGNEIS
Chain of Retinoic acid receptor RXR-alpha (Homo sapiens) (P19793 whole entry, looked up): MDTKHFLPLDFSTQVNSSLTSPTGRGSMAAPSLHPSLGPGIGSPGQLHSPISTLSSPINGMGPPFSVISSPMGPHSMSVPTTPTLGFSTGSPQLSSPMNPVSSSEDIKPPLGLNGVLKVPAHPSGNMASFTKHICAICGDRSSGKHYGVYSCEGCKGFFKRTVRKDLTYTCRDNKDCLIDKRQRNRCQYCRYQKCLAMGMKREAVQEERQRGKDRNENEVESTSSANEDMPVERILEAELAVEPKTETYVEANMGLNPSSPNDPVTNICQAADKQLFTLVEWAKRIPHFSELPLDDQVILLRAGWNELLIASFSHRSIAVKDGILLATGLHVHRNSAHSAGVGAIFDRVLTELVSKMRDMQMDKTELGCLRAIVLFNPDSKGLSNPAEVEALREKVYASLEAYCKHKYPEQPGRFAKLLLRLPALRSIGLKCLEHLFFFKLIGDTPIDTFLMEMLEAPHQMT

| Compound | Potency [1] | Potency [2] | Potency [3] | Potency [4] | Potency [5] | Potency [6] | Potency [7] | Potency [8] | outcome [9] | Potency [10] | Potency [11] | Potency [12] | Potency [13] | Potency [14] | Potency [15] | Potency [16] | Potency [17] | Potency [18] | Potency [19] | Potency [20] |
| --- | --- | --- | --- | --- | --- | --- | --- | --- | --- | --- | --- | --- | --- | --- | --- | --- | --- | --- | --- | --- |
| O=C(O)c1cn(-c2ccc(F)cc2)c2cc(N3CCNCC3)c(F)cc2c1=O | inactive | inactive | inactive | inactive | inactive | inactive | inactive | inactive | inactive | inactive | inactive | inactive | inactive | inactive |  |  |  |  |  |  |
| O | inactive |  | inactive |  | inactive | inactive | inactive | inactive | inactive | inactive | inactive | inactive | inactive | inactive | inactive |  |  |  |  |  |
| CC(C)(C)c1cc(C(C)(C)C)c(O)c(C(C)(C)C)c1 | 49 µM (active) | inactive | inactive | inactive |  | inactive | 38.9 µM (active) | inactive | inactive | inactive | inactive | inactive and 49 µM (active) | inactive |  |  | inactive | inactive |  |  |  |
| CN(C)c1ccc2nc3ccc(=[N+](C)C)cc-3sc2c1 | 9.39 µM (active) and 49 µM (active) |  | 49 µM (active) and inactive |  | inactive | 21 µM (active) and 49 µM (active) | 49 µM (active) and 2.98 µM (active) | inactive | inactive | inactive | 16.6 µM (active) and 13.7 µM (active) | 16.7 µM (active) and 43.6 µM (active) |  |  | inactive and 21.9 µM (active) | inactive | inactive and 34.4 µM (active) | 8.37 µM (active) and 21.9 µM (active) and 8.41 µM (active) |  |  |
| CC1=C(C=O)C(C)(C)CC=C1 | inactive | inactive | inactive |  | inactive | inactive | inactive | inactive | inactive | inactive | inactive | inactive | inactive | inactive |  |  |  |  | inactive |  |
| CCC(C)(C)C(=O)O[C@H]1C[C@@H](C)C=C2C=C[C@H](C)[C@H](CC[C@@H]3C[C@@H](O)CC(=O)O3)[C@H]21 |  |  | inactive |  | inactive | 11 µM (active) | inactive | inactive | inactive | inactive | 9.44 µM (active) | inactive | inactive |  | inactive |  |  |  | inactive |  |
| O=C1CC2(CCCC2)CC(=O)N1CCCCN1CCN(c2ncccn2)CC1 | inactive |  | inactive |  | 24.5 µM (active) and inactive | inactive | inactive | inactive | inactive | inactive | inactive | inactive | inactive |  | inactive | inactive |  | inactive | inactive |  |
| C=C(C)C1CC=C(C)C(OC(C)=O)C1 (configuration not stated) | inactive | inactive | inactive | inactive | inactive | inactive | inactive | inactive | inactive | inactive | inactive | inactive | inactive | inactive | inactive | inactive |  | inactive | inactive | inactive |
| CC(C)(C)NCC(O)c1cc(O)cc(O)c1 (configuration not stated) | inactive |  | inactive |  |  | inactive | inactive | inactive | inactive | inactive | inactive | inactive | inactive | inactive | 0.0019 µM (active) |  |  |  |  |  |
| C=CC(=O)OCCCCCCCC | inactive | inactive | inactive | inactive | inactive | inactive | inactive | inactive | inactive | inactive | inactive | inactive | inactive | inactive |  |  |  |  | inactive |  |
| CCN(CC)C(=O)Nc1ccc(OCC(O)CNC(C)(C)C)c(C(C)=O)c1 (configuration not stated) | inactive | inactive | inactive | inactive | inactive | inactive | inactive | inactive | inactive | inactive | inactive | inactive | inactive | inactive | inactive |  |  |  |  |  |

From PubChem BioAssay (Tox21)
